Bioassay records (PubChem)
Integrin act MD = integrin-mediated muscular dystrophy alleviation activation; alpha7betagal myoblasts, beta-gal FDG fluorescence, 48 h; Potency, µM (top dose mostly 38.3 µM), without a hit: at the top dose activation, most hits filed as activators; 350,000 compounds, 0.064% hits; AID 624291;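 note: potency is the fitted concentration of half-maximal effect; 100% = response of the positive control SU9516; nearly all actives have a fitted effect of over 60% in size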
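Alpha7betagal+/- myoblasts (passage 13) were plated 16-24 hr, then exposed to compounds (1:260 dilution of DMSO stock) for 48 hours at 37C. After MPER lysis, β-galactosidase reporter activity was read as FDG fluorescence (ex 480/em 540) after 30 minutes.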
IDH1 R132H inh = human IDH1 R132H inhibition. O75874. IDH1-R132H enzyme, NADPH consumption, diaphorase/resazurin fluorescence. Potency, µM (series often up to 76.6 µM), for the others: at the highest dose activity change, negative = inhibition, most hits filed as inhibitors. 390,000 compounds, 0.093% hits; note: potency is the fitted concentration of half-maximal effect; % is set by controls: 0 for no effect and ±100 for the full control effect; nearly all actives have a fitted effect of over 65% in size
Target sequence (O75874 whole entry R132H, stated change not applied): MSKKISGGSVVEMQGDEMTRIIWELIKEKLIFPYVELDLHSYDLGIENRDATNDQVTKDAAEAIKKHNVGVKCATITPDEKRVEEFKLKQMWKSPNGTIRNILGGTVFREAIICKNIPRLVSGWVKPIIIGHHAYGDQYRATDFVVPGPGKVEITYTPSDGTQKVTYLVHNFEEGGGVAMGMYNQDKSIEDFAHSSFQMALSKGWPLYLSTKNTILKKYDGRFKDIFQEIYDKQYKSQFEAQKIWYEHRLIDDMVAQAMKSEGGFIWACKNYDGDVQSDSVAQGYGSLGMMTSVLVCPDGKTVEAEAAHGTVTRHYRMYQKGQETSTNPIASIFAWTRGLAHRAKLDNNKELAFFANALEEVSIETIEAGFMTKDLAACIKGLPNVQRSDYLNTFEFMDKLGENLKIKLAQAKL
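IDH1-R132H (0.5 ug/mL dispensed) in pH 7.5 Tris buffer was preincubated 30 min with compound, then given a substrate mix of 0.016 mM NADPH and 2 mM alpha-KG for 80 min at room temperature; remaining NADPH was read by diaphorase/resazurin fluorescence.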
DRD3 agonist = D3 dopamine receptor (human) agonism; P35462; D3R DiscoveRx beta-arrestin cells, luminescence, 90 min; max activation, %; 410,000 compounds, 0.58% hits; AID 652048; in the data active = max activation above about 30%; note: 0% is about no effect
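Agonist mode: compounds and dopamine controls were applied to plated cells for 90 min at 37 degrees C after an overnight attachment at 1500 cells/well. Luminescent read-out followed 30 - 60 minutes at room temperature with DiscoveRx detection reagent.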
B2AR arrestin = agonists driving beta-arrestin recruitment to human beta2-adrenergic receptor; P07550; beta-arrestin recruitment to beta2AR, cell-based reporter; Potency, µM (titrated, usually from 46.1 µM), without a hit: at the highest dose activation, usual class: activators; 330,000 compounds, 0.02% hits;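 note: potency is the fitted concentration of half-maximal effect; 0% = DMSO controls and full agonism = EC100 isoproterenol or metaproterenol; nearly all actives have a fitted effect of over 65% in size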
DRD3 antagonist = D3 dopamine receptor (human) antagonism | P35462 | D3R cells, DiscoveRx beta-arrestin luminescence, antagonist mode; hits give low values | max response, negative = inhibition, % | 360,000 compounds, 2.5% hits | AID 652054; in the data active = max response below about -50%; inconclusive = no clear call, values can overlap the other calls; note: % is set by controls: 0 for no effect and ±100 for the full control effect
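Cells expressing the human receptor were seeded at 1500 cells/well, incubated overnight at 37 degrees C in 5% CO2, then exposed to library compounds with dopamine controls for 90 minutes at 37 degrees C before luminescent detection.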
Active calls of the source: *. Most compounds without a hit are left out; they make up all but 2.9% or so of the library. Unless noted, calls come from the whole dose curve; as a rule, active = well fitted curve in the direction sought with a large enough effect; inconclusive = small, poorly fitted or top-dose-only effect, or another doubt; inactive = no such curve, though single readings can be large; an effect the other way counts as inactive or inconclusive.

Screening CCCNC(=O)C1(C)CCN(Cc2ccc(-c3ccccc3)o2)C1 (configuration not stated) returned DRD3 agonist -22.7 and DRD3 antagonist -79.5*.
`Cc1ccc(-n2nc(C)c3c(C)c(CCC(=O)NCc4ccccc4Cl)c(C)nc32)cc1` gave DRD3 agonist 4.8.
Screening CCOC(=O)c1nnn(-c2nonc2N)c1COc1ccccc1 returned Integrin act MD 6.8%, IDH1 R132H inh 6.1%, DRD3 agonist -0.8, B2AR arrestin -0.1% and DRD3 antagonist -57.8*.
CC(C)(c1ccccc1)c1ccc(OCCCNCCO)cc1 was read as Integrin act MD -53.4%, IDH1 R132H inh 6.1%, DRD3 agonist -2.7, B2AR arrestin -0.1% and DRD3 antagonist -75.4*.
Screening CN(C)c1ccc(NC(=S)Nc2ccc3c(c2)c(=O)n(C)n3-c2ccc(C(C)(C)C)cc2)cc1 returned DRD3 agonist -17.3 and DRD3 antagonist -54.1*.
Cc1ccc(Cl)cc1NC(=O)NCCN1CCCCC1 was read as Integrin act MD 22.2%, IDH1 R132H inh -0.8%, DRD3 agonist -13.3, B2AR arrestin 4.5% and DRD3 antagonist -67.1*.
Screening CCOc1ccccc1CNCc1c(C(=O)O)n(Cc2ccc(F)cc2)c2cc(C)ccc12 returned IDH1 R132H inh inconclusive and DRD3 agonist 2.0.
For Cc1ccc(S(=O)(=O)/N=C2\C=C(Nc3cccc(C(=O)O)c3)C(=O)c3ccccc32)cc1 the results were Integrin act MD -15.6%, IDH1 R132H inh 18.0%, DRD3 agonist -23.6, B2AR arrestin -0.3% and DRD3 antagonist inconclusive.
For Nc1nc(=O)n(C2OC(CO)C(O)C2O)cc1F (configuration not stated) the results were DRD3 agonist -17.1 and DRD3 antagonist -78.4*.
`CNc1nnc(SCC(=O)c2cc(C)n(C3CC3)c2C)s1` gave Integrin act MD 12.6µM*, IDH1 R132H inh 10.2%, DRD3 agonist -0.8, B2AR arrestin -2.7% and DRD3 antagonist -1.4.
CCOC(=O)C1(Cc2ccccc2C)CCCN(C(=O)CN2CCCCC2=O)C1 (configuration not stated) was read as Integrin act MD 11.8%, IDH1 R132H inh 6.5%, DRD3 agonist 58.5*, B2AR arrestin -0.7% and DRD3 antagonist -21.1.
Oc1ccc(F)cc1-c1cc(-c2ccc3c(c2)OCCO3)n[nH]1 was read as Integrin act MD 2.3%, IDH1 R132H inh 10.2%, DRD3 agonist -3.7, B2AR arrestin 0.1% and DRD3 antagonist -52.8*.
For CNc1ccc(-c2cccc([N+](=O)[O-])c2)cn1 the results were DRD3 agonist -8.0 and DRD3 antagonist -59.1*.
Cn1nc(-c2ccc(OCC(=O)Nc3ccc(Cl)cc3)cc2)c2ccccc2c1=O was read as IDH1 R132H inh -1.2% and DRD3 agonist 4.1.
Screening Clc1ccccc1CN(Cc1ccccc1)c1ncnc2nc[nH]c12 returned Integrin act MD -5.9%, IDH1 R132H inh -5.7%, DRD3 agonist 1.5, B2AR arrestin 0.0% and DRD3 antagonist -64.1*.
For CC1CCCN(CCCNC(=O)c2ccc3c(c2)N(Cc2ccc(Cl)cc2)C(=O)c2ccccc2S3(=O)=O)C1 (configuration not stated) the results were IDH1 R132H inh -9.0% and DRD3 agonist -46.6.
`COc1ccc(N/N=C(/N=Nc2nc(C)cc(=O)[nH]2)c2ccccc2)cc1` gave Integrin act MD -35.3%, IDH1 R132H inh -0.1%, DRD3 agonist -5.9, B2AR arrestin -0.5% and DRD3 antagonist -56.5*.
`CCc1ccc(C2c3[nH]c4ccccc4c3CCN2C(=O)CN2CCN(CC)CC2)cc1` (configuration not stated) gave Integrin act MD -65.4%, IDH1 R132H inh -1.1%, DRD3 agonist -14.3, B2AR arrestin 0.4% and DRD3 antagonist -55.2*.
For CC1CCN(CC(O)COCCC23CC4CC(CC(C4)C2)C3)CC1 (configuration not stated) the results were Integrin act MD -54.7%, IDH1 R132H inh 3.1%, DRD3 agonist -21.4, B2AR arrestin 0.2% and DRD3 antagonist -57.4*.
For NC(N)=N/N=C/c1cc([N+](=O)[O-])ccc1O the results were Integrin act MD 9.8%, IDH1 R132H inh 2.9%, DRD3 agonist -4.8, B2AR arrestin 0.2% and DRD3 antagonist -10.4.
O=C(O[C@@H](C(=O)O)[C@@H](OC(=O)c1ccccc1)C(=O)O)c1ccccc1 was read as IDH1 R132H inh -11.4%, DRD3 agonist 8.9, B2AR arrestin 0.2% and DRD3 antagonist 3.3.
For CCOC(=O)c1cc(-c2ccccc2)n(CC(=O)N(C)c2ccc(OC)cc2)c1C the results were IDH1 R132H inh 4.3% and DRD3 agonist -21.8.
Cn1c(CN2CCCC2)nc2cc(NC(=O)Nc3ccccc3)ccc21 was read as Integrin act MD 13.4%, IDH1 R132H inh -15.9%, DRD3 agonist -12.8, B2AR arrestin 12.7% and DRD3 antagonist -103.3*.
COc1ccc(N2CCN(C(=O)CN3C(=O)NC4(CCCc5ccccc54)C3=O)CC2)cc1 (configuration not stated) was read as Integrin act MD 3.4%, IDH1 R132H inh -11.4%, DRD3 agonist -10.1, B2AR arrestin 0.0% and DRD3 antagonist -73.6*.
`CN(Cc1ccccc1)S(=O)(=O)c1nnc(NC(=O)c2ccccc2Cl)s1` gave IDH1 R132H inh 10.7% and DRD3 agonist -18.9.
For CC(C)N(CCCNC(=O)c1ccc(CS(=O)(=O)c2c(Cl)cccc2Cl)o1)Cc1ccccc1 the results were Integrin act MD -22.4%, IDH1 R132H inh 10.9%, DRD3 agonist -13.8, B2AR arrestin -0.3% and DRD3 antagonist -56.0*.
For Cc1ccc(CSc2nnc3c(n2)OC2(Nc4ccccc4-3)C(=O)Nc3ccc(F)cc32)cc1 (configuration not stated) the results were Integrin act MD -21.0%, IDH1 R132H inh -20.4%, DRD3 agonist -22.1, B2AR arrestin 0.1% and DRD3 antagonist inconclusive.
For CC(Sc1n[nH]c(-c2ccccc2F)n1)C(=O)Nc1ccc(S(N)(=O)=O)cc1 (configuration not stated) the results were Integrin act MD 10.2%, IDH1 R132H inh -10.8%, DRD3 agonist 1.6, B2AR arrestin 0.2% and DRD3 antagonist -16.7.
For CC(=O)O[C@]1(C(C)=O)CC[C@H]2[C@@H]3C=C(Cl)C4=CC(=O)CC[C@]4(C)[C@H]3CC[C@@]21C the results were IDH1 R132H inh 4.5%, DRD3 agonist 19.3, B2AR arrestin 0.5% and DRD3 antagonist 23.5.
For O=C(COc1ccc2c(c1)OCO2)Nc1nccs1 the results were Integrin act MD inconclusive, IDH1 R132H inh -1.0%, DRD3 agonist -4.8, B2AR arrestin -0.1% and DRD3 antagonist -8.5.
For COc1ccc(-c2nc(CN3CCC(C(=O)NCCCN4CCN(c5ccccc5F)CC4)CC3)c(C)o2)cc1OC the results were IDH1 R132H inh 13.0% and DRD3 agonist -2.2.
For O=C(Nc1ccccc1C(F)(F)F)N1CCC2(CC1)Oc1ccccc1C(=O)N2Cc1ccccc1F the results were DRD3 agonist -3.4.
For COc1ccc(OCC(O)CNCCOc2ccccc2OC)c(C(C)(C)C)c1 (configuration not stated) the results were Integrin act MD -27.3%, IDH1 R132H inh -1.4%, DRD3 agonist -3.7, B2AR arrestin 0.5% and DRD3 antagonist -80.7*.
